# According to PubChem BioAssay:
# Values without a mark were called inactive. For part of these data: Entries with a potency or affinity are not part of this list. The list shows a part of the results. Activity calls are given as the source filed them.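 Rule for the calls, unless noted: active = membrane potential signal moving either way by over 3 SD of the maximum-effect control, in both duplicate plates, meaning non-specific; inactive = the rest.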
# Assays:
# [1] = target: Short transient receptor potential channel 4 (Mus musculus) (UniProt Q9QUQ5); assay: DAMGO-gated TRPC4 membrane potential modulation – cell-based, second specificity screen, HEK293 TRPC4/mu-opioid, selectivity assay for TRPC6 inhibitor project, confirmation (AID 2776;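 active = compounds whose fluorescence signal differed from control wells by over 3 SD, either direction, in both duplicate plates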); conditions: HEK293 TRPC4/MOR, membrane potential dye fluorescence, at 10 µM, channel activated by saturating DAMGO dose; stronger effect = higher value
# [2] = system: transient receptor potential cation channel C4 (TRPC4), mouse; assay: membrane potential change in TRPC4 cells – cell-based, HEK293 TRPC4/mu-opioid, membrane potential dye, selectivity assay for TRPC6 inhibitor project, confirmation (AID 2777;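 active = rise or fall in signal beyond 3 SD of buffer-only wells in both replicate plates, either sign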;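 note: integrated kinetic ratio of fluorescence range over baseline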); conditions: membrane potential fluorescence, at 10 µM
# [3] = parental HEK293 depolarization signal interference – cell-based, second counter screen, counter-screen for TRPC6 inhibitor project, confirmation (AID 2779); conditions: parental HEK293 membrane potential dye fluorescence; at 10 µM; maximal acetylcholine challenge after compound addition
# [4] = nonspecific voltage dye signal in HEK293 – cell-based, parental HEK293, counter-screen for TRPC6 inhibitor project, confirmation (AID 2780;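 active = membrane potential signal shifting up or down by more than 3 SD of buffer-only wells, on both duplicate plates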;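 for membrane potential signal change: plate controls were buffer EC0 wells for no effect and acetylcholine ECmax wells for full effect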); conditions: parental HEK293 membrane potential dye fluorescence; at 10 µM
# [5] = target: Short transient receptor potential channel 6 (Mus musculus) (UniProt Q61143); assay: blockers of TRPC6 cation channel activity – HEK293 cells, membrane potential dye, duplicate, confirmation (AID 488960;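 active = fluorescence ratio falls more than 5 SD below the full-stimulation control mean, in both duplicate runs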;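 for inhibition: integrated fluorescence ratio of peak minus minimum over baseline after agonist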); conditions: ACh-evoked depolarization, at 10 µM; stronger effect = higher value
# [6] = target: Short transient receptor potential channel 6 (Mus musculus) (UniProt Q61143); assay: mouse TRPC6 channel activators, confirmation, HEK293 cells, membrane potential dye, duplicate (AID 488961;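 active = ratio signal rise beyond 5 SD above unstimulated control wells' mean, seen in both duplicate runs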); conditions: HEK293-TRPC6 membrane potential dye fluorescence, FDSS, at 10 µM; stronger effect = higher value
# [7] = nonspecific flux increase, KCNQ1-free cells – parental CHO cells, counter-screen for KCNQ1 potentiator project (AID 493006;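 active = duplicate-averaged activation above buffer control mean plus 5 SD of those controls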;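 for activation: fluorescence ratio of max minus min over baseline after K+ and Tl+ depolarization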); conditions: parental CHO-K1 cells, FluxOR thallium flux, at 10 µM; stronger effect = higher value
# [8] = target: Potassium voltage-gated channel subfamily KQT member 1 (Homo sapiens) (UniProt P51787); assay: enhancement of KCNQ1 channel thallium flux – FluxOR thallium flux, CHO cells, duplicates, confirmation (AID 493007;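 active = potentiation averaged over duplicate wells exceeding buffer-only control mean by more than 3 SD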;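 for outcome: cells depolarized by a potassium plus thallium sulfate stimulus after compound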;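 for potentiation: 0% = buffer-only wells and 100% = R-L3 activator control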); conditions: KCNQ1 cell line, FluxOR thallium flux fluorescence, at 10 µM; stronger effect = higher value, % of reference activator effect, buffer zero
# [9] = target: Potassium voltage-gated channel subfamily KQT member 2 (Rattus norvegicus) (UniProt O88943); assay: KCNQ2 thallium flux enhancement – KCNQ2-CHO-K1 cells, selectivity assay for KCNQ1 potentiator project (AID 493009;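 active = mean duplicate potentiation above the buffer control mean plus 5 SD of buffer wells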;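 note: assay conditions were tuned for KCNQ1 rather than KCNQ2 modulators; signal is max minus min fluorescence divided by baseline after thallium stimulus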); conditions: FluxOR thallium flux fluorescence, at 10 µM; stronger effect = higher value, scaled: buffer 0, activator control 100
# [10] = target: Potassium voltage-gated channel subfamily KQT member 1 (Homo sapiens) (UniProt P51787); assay: KCNQ1 activators by electrophysiology – IonWorks patch clamp, KCNQ1-CHO cells, orthogonal assay for KCNQ1 potentiator project, confirmation (AID 493184;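 active = current rise at least 3 SD above the untreated control mean in each of two repeat wells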); conditions: automated patch clamp current, at 10 µM; stronger effect = higher value
# [11] = system: TRPC4 beta (transient receptor potential cation channel C4), mouse; assay: TRPC4 cation channel opening, retest – cell-based, Fluo4 calcium, HEK293 TRPC4beta/mu-opioid, duplicates, 10 µM, confirmation (AID 2426;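 active = fluorescence ratio normalized to control raised more than 50% in primary screen plus both repeat runs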;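 for activation: percent rise of integrated ratio over buffer wells lacking compound which define 0%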); conditions: Fluo4 calcium fluorescence, at 10 µM; stronger effect = higher value
# [12] = system: transient receptor potential cation channel C4 beta (TRPC4), mouse; assay: TRPC4 cation channel opening, second retest – cell-based, second round, Fluo4, HEK293 TRPC4beta/mu-opioid, 1 µM, confirmation (AID 2461;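 active = primary screen active and over 50% activation in each of two duplicate runs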;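 for activation: 0% = wells without test compound as baseline of integrated fluorescence ratio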); conditions: Fluo4 calcium fluorescence, at 1 µM; stronger effect = higher value
# [13] = system: TRPC4 (transient receptor potential cation channel C4 beta), mouse; assay: potentiation of DAMGO EC20 TRPC4 response – cell-based, second round, Fluo-4, HEK293 TRPC4beta/mu-opioid, 1 µM, confirmation (AID 2554;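 active = primary screen hit whose fluorescence ratio, in both repeats, exceeds the weak agonist control mean by 3 SD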); conditions: DAMGO EC20, Fluo-4 calcium flux, at 1 µM; stronger effect = higher value
# [14] = system: TRPC4 beta (transient receptor potential cation channel C4), mouse; assay: potentiation of DAMGO EC20 TRPC4 response – cell-based, Fluo-4, HEK293 TRPC4beta/mu-opioid, confirmation (AID 2555;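 active = primary screen hit whose calcium fluorescence ratio, in both repeats, exceeds the weak agonist control mean by 3 SD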); conditions: DAMGO EC20, Fluo-4 calcium flux, at 10 µM; stronger effect = higher value
# [15] = target: Short transient receptor potential channel 4 (Mus musculus) (UniProt Q9QUQ5); assay: blockers of DAMGO-evoked TRPC4 calcium flux – cell-based, Fluo4, HEK293 TRPC4beta/mu-opioid, confirmation (AID 2636;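 active = calcium signal cut by more than 3 SD below the full-agonist control yet still positive, in both repeats and the earlier primary screen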); conditions: at 10 µM; stronger effect = higher value
# [16] = target: Short transient receptor potential channel 4 (Mus musculus) (UniProt Q9QUQ5); assay: blockers of DAMGO-evoked TRPC4 calcium flux – cell-based, second round, Fluo4, HEK293 TRPC4beta/mu-opioid, 1 µM, confirmation (AID 2637;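 active = calcium signal ratio cut to more than 3 SD under the fully stimulated control mean yet still positive, in both repeats and the primary screen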); conditions: at 1 µM; stronger effect = higher value
# [17] = target: Short transient receptor potential channel 4 (Mus musculus) (UniProt Q9QUQ5); assay: block of DAMGO-driven TRPC4 calcium entry – cell-based, HEK293 TRPC4/mu-opioid, Fluo-4 calcium, dose response (AID 434942;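 active = primary screen inhibitor hit that blocks the TRPC4 channel at some tested dose, yielding a dose curve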)
# [18] = target: Short transient receptor potential channel 6 (Mus musculus) (UniProt Q61143); assay: TRPC6 blockade by TRPC4 inhibitor hits – cell-based, HEK293, membrane potential dye, duplicate, selectivity assay for TRPC4 inhibitor project, confirmation (AID 434948;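 active = active in primary screen and both duplicates, each dropping signal beyond three positive-control SD with fluorescence still positive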); conditions: HEK293 TRPC6, membrane potential dye fluorescence, at 10 µM, stimulated with maximal-effect acetylcholine; stronger effect = higher value
# [19] = target: Short transient receptor potential channel 6 (Mus musculus) (UniProt Q61143); assay: TRPC6 opening by TRPC4 activator hits – cell-based, HEK293, membrane potential dye, duplicate, selectivity assay for TRPC4 activator project, confirmation (AID 434950;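 active = membrane potential signal rise above negative control mean plus 3 SD in both duplicates, also active in the earlier TRPC4 screen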;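 for activation: 0% = buffer only wells and 100% = acetylcholine maximal-effect wells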); conditions: HEK293 TRPC6, membrane potential fluorescence, at 10 µM; activation: stronger effect = higher value; outcome: activation
# [20] = target: Short transient receptor potential channel 6 (Mus musculus) (UniProt Q61143); assay: positive modulators of mouse TRPC6 channel – HEK293 cells, membrane potential dye, duplicate, selectivity assay for TRPC4 potentiator project, confirmation (AID 434952;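 active = compound raising the membrane signal above positive-control mean plus 3 SD in both repeats, and a primary screen hit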); conditions: HEK293 TRPC6, membrane potential dye fluorescence, at 10 µM, maximal acetylcholine added after compound; stronger effect = higher value
# [21] = target: Short transient receptor potential channel 4 (Mus musculus) (UniProt Q9QUQ5); assay: calcium flux activators in TRPC4/5HT1a cells, counter-screen for TRPC4 activator project, cell-based, second counter screen, HEK293 TRPC4/5HT1a, Fluo-4 (AID 434977;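 active = calcium signal rise above buffer-control mean plus 5 SD in both duplicates, and also a hit in the primary screen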;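 note: plate controls were assay buffer for no effect and maximal serotonin response for full effect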); conditions: Fluo-4 calcium flux, at 10 µM; stronger effect = higher value
# [22] = serotonin-gated TRPC4 signal block – cell-based, second counter screen, HEK293 TRPC4/5HT1a, Fluo-4, counter-screen for TRPC4 inhibitor project, confirmation (AID 434978;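 active = primary screen active whose calcium signal fell more than 3 SD beyond the full-serotonin control mean in both duplicate plates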;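 for outcome: serotonin given first at submaximal then at maximal dose after compound preincubation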); conditions: Fluo-4 calcium flux, at 10 µM, serotonin added to trigger calcium flux; stronger effect = higher value
# [23] = system: TRPC4 (mouse), co-expressed with 5HT1a in HEK293; assay: enhancement of serotonin-evoked TRPC4 response – cell-based, second counter screen, HEK293 TRPC4/5HT1a, Fluo-4, counter-screen for TRPC4 potentiator project, confirmation (AID 434979;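 active = signal rise over 3 SD above mean of control wells given weak agonist, in both repeats and first screen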); conditions: Fluo-4 calcium flux, at 10 µM, serotonin added at its EC20 dose; stronger effect = higher value
# [24] = nonspecific calcium rise without TRPC4 – cell-based, HEK293 mu-opioid receptor line, counter-screen for TRPC4 activator project, confirmation (AID 449723;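 active = hit in primary screen, with calcium signal over 5 SD above buffer well mean in both duplicates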;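 note: counter screen cells carry the mu-opioid receptor alone and lack TRPC4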); conditions: HEK293 mu-opioid cells, Fluo-4 calcium fluorescence, at 10 µM; stronger effect = higher value
# [25] = nonspecific potentiation of DAMGO calcium response – cell-based, HEK293 mu-opioid receptor line, counter-screen for TRPC4 allosteric potentiator project, confirmation (AID 449724;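 active = calcium signal rise more than 3 SD above the low-dose agonist control mean, in both duplicate plates and the primary screen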); conditions: HEK293 mu-opioid receptor cells, Fluo-4 calcium flux, at 10 µM, compound added before EC20 DAMGO stimulus; stronger effect = higher value
# [26] = target: Short transient receptor potential channel 4 (Mus musculus) (UniProt Q9QUQ5); assay: potentiation of DAMGO-evoked TRPC4 calcium signal – cell-based, HEK293 TRPC4/mu-opioid, Fluo-4 calcium, EC20 DAMGO, dose response (AID 434941;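 active = earlier screen potentiator hit that boosts the TRPC4 ion channel at some dose, with a dose response; inactive = no potentiation, no dose response, or not a prior hit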;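 note: calcium entry triggered by an EC20 dose of DAMGO at the co-expressed mu-opioid receptor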)
# Short transient receptor potential channel 4 (Mus musculus), sequence (Q9QUQ5 whole entry, looked up): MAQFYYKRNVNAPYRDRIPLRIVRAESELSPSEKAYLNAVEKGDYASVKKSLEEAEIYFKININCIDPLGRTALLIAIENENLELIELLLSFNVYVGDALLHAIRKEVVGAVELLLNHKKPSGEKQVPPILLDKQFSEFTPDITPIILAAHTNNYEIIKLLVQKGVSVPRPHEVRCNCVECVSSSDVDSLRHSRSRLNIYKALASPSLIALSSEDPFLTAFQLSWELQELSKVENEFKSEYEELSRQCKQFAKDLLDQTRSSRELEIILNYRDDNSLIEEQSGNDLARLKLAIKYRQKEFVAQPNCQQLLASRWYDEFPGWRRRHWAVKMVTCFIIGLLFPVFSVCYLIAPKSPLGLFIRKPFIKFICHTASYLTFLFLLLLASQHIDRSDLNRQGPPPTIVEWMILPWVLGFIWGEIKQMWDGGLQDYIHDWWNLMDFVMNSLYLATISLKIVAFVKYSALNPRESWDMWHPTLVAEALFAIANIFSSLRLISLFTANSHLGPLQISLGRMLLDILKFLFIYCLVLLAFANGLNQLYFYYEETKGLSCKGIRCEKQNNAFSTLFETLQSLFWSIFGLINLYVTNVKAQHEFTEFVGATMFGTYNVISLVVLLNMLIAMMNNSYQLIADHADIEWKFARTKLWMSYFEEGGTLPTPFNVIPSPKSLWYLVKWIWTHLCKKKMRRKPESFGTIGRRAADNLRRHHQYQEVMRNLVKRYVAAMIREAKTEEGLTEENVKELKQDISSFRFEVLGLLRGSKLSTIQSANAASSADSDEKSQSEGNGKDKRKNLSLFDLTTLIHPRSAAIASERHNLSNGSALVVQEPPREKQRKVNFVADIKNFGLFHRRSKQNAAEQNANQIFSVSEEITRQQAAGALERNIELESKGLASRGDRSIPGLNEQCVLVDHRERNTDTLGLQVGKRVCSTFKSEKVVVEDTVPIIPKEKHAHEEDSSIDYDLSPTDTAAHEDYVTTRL
# Short transient receptor potential channel 6 (Mus musculus), sequence (Q61143 whole entry, looked up): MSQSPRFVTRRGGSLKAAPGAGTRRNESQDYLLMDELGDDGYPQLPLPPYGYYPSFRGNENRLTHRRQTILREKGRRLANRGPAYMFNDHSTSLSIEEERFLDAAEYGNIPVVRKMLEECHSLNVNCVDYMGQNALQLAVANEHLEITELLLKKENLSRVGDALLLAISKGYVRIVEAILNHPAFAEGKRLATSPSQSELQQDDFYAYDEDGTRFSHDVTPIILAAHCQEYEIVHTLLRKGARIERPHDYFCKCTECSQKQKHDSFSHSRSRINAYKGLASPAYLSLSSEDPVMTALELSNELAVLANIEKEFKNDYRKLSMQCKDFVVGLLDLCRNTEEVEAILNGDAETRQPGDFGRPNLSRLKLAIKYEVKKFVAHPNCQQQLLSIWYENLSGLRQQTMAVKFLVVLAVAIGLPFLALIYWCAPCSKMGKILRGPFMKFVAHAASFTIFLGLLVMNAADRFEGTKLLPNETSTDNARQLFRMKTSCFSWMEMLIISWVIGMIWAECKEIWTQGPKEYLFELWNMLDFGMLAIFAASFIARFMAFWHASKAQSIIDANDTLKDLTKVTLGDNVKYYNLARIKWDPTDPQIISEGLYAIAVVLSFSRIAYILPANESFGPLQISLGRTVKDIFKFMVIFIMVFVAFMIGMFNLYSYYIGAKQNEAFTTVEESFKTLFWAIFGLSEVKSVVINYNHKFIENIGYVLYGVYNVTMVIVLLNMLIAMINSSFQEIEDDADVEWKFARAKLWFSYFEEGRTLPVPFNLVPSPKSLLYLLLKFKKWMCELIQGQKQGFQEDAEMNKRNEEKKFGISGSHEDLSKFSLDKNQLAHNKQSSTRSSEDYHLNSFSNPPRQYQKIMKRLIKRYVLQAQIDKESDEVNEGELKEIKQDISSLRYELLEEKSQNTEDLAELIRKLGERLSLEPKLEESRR
# Potassium voltage-gated channel subfamily KQT member 1 (Homo sapiens), sequence (P51787 whole entry, looked up): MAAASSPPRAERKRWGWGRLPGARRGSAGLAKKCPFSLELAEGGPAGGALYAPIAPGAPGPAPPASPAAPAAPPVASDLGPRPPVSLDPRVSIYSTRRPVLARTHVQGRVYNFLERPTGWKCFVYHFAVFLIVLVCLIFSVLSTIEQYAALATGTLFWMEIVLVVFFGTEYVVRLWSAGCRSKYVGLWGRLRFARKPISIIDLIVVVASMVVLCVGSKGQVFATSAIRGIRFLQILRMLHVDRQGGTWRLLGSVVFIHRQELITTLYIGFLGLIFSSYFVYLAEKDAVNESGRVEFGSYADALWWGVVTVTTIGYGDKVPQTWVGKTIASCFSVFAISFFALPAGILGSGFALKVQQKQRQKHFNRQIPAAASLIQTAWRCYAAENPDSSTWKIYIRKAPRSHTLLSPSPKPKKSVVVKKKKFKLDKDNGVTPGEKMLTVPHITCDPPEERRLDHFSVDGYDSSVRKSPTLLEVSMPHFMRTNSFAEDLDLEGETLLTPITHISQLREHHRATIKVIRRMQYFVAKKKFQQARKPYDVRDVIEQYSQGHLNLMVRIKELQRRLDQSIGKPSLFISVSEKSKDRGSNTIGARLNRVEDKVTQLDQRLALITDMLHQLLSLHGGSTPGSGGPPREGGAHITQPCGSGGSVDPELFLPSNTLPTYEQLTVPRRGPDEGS
# Potassium voltage-gated channel subfamily KQT member 2 (Rattus norvegicus), sequence (O88943 whole entry, looked up): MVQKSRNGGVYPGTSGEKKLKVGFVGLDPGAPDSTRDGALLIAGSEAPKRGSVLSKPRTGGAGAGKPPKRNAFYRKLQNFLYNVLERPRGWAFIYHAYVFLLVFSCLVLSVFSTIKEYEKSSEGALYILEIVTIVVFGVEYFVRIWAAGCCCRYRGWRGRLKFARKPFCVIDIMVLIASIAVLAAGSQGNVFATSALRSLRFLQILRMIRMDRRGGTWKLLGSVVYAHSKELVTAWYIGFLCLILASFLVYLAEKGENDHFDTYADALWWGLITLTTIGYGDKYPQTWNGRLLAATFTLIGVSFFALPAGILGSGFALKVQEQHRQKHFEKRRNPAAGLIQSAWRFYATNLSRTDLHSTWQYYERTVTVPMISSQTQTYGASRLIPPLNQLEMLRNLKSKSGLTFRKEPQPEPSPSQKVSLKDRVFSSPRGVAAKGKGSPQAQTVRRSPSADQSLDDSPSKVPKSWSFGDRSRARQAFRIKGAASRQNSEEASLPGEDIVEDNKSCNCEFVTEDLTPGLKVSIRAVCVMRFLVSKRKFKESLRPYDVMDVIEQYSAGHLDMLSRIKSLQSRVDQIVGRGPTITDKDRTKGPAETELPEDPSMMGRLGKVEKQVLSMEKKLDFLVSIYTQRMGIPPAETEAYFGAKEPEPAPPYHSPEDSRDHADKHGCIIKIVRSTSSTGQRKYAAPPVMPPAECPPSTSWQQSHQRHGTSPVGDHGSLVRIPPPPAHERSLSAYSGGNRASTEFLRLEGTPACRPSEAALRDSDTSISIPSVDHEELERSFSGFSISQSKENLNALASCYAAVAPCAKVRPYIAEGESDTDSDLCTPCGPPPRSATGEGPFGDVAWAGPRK
structure (smiles),measurement,setting,value
O=C(NNS(=O)(=O)c1ccc(Cl)cc1)C1CCN(Cc2ccccc2)CC1,outcome,[1],inactive
same,outcome,[2],inactive
same,signal change vs control,[3],-4% (active)
same,membrane potential signal change,[4],0.15% (active)
same,inhibition,[5],77.8% (active)
same,outcome,[6],inactive
COc1ccc(CNC(=O)c2cc3c(=O)n4ccccc4nc3n(CC3CCCO3)c2=N)cc1 (stereo not given),outcome,[1],inactive
same,"activity change, negative = inhibition",[2],-15.8% (active)
same,signal change vs control,[3],32% (active)
same,membrane potential signal change,[4],-176% (active)
same,outcome,[5],inactive
same,outcome,[6],inactive
same,outcome,[7],inactive
same,outcome,[8],inactive
same,outcome,[9],inactive
same,outcome,[10],inactive
CC(C)c1ccc(OCC(O)Cn2cnc3ccccc32)cc1 (stereo not given),outcome,[1],inactive
same,outcome,[2],inactive
same,outcome,[3],inactive
same,outcome,[4],inactive
same,outcome,[5],inactive
same,outcome,[6],inactive
C[C@H](NC(=O)OC(C)(C)C)c1nnc(SCC(=O)Nc2ccc(Br)cc2)o1,outcome,[1],inactive
same,outcome,[2],inactive
same,outcome,[3],inactive
same,membrane potential signal change,[4],0.29% (active)
same,outcome,[5],inactive
CCCCCCCCCCOC(=O)C[N+](C)(C)CC1CCCCC1O (stereo not given),outcome,[1],inactive
same,"activity change, negative = inhibition",[2],7.58% (active)
same,outcome,[3],inactive
same,membrane potential signal change,[4],2.25% (active)
same,outcome,[5],inactive
same,outcome,[6],inactive
CN(C)CCCOc1cccc(Cl)c1,activation,[11],71% (active)
same,activation,[12],55% (active)
same,potentiation,[13],32% (active)
same,potentiation,[14],37% (active)
same,outcome,[15],inactive
same,outcome,[16],inactive
same,outcome,[17],inactive
same,outcome,[18],inactive
same,activation,[19],51% (active)
same,outcome,[20],inactive
same,activation,[21],17.9% (active)
same,outcome,[22],inactive
same,potentiation,[23],28.7% (active)
same,outcome,[24],inactive
same,outcome,[25],inactive
CC(C)(C)NCc1cc(Br)ccc1OC1CCCC1,inhibition,[1],36% (active)
same,"activity change, negative = inhibition",[2],74.6% (active)
same,signal change vs control,[3],5% (active)
same,membrane potential signal change,[4],38.4% (active)
same,inhibition,[5],123% (active)
CC(C)CCNc1nc(N2CCCC2)c2c(c1C#N)CCN(C)C2,inhibition,[1],54% (active)
same,"activity change, negative = inhibition",[2],-16.9% (active)
same,outcome,[3],inactive
same,membrane potential signal change,[4],-209% (active)
same,inhibition,[5],71.5% (active)
same,outcome,[6],inactive
c1ccc(C2c3[nH]c4ccccc4c3CCN2Cc2cccn2-c2cccnc2)nc1 (stereo not given),outcome,[1],inactive
same,"activity change, negative = inhibition",[2],-10.1% (active)
same,outcome,[3],inactive
same,membrane potential signal change,[4],-129% (active)
same,outcome,[5],inactive
same,outcome,[6],inactive
COc1ccccc1OCCNCC(O)COc1cccc2[nH]c3ccccc3c12 (stereo not given),inhibition,[1],28% (active)
same,outcome,[2],inactive
same,outcome,[3],inactive
same,outcome,[4],inactive
same,inhibition,[5],61.1% (active)
same,outcome,[6],inactive
CC(C)(C)c1ccc(C(=O)NC(=S)NNC(=O)COc2ccccc2)cc1,outcome,[11],inactive
same,outcome,[12],inactive
same,outcome,[13],inactive
same,outcome,[14],inactive
same,inhibition,[15],78% (active)
same,outcome,[16],inactive
same,outcome,[26],inactive
same,outcome,[18],inactive
same,outcome,[19],inactive
same,outcome,[20],inactive
same,activation,[21],16.6% (active)
same,inhibition,[22],27.8% (active)
same,outcome,[23],inactive
same,outcome,[24],inactive
same,outcome,[25],inactive
same,activation,[7],186% (active)
same,potentiation,[8],59.5% (active)
same,potentiation,[9],208% (active)
same,outcome,[10],inactive
